The results in this text go back to PubChem BioAssay (NCI).

Assay [1] in a line: NCI Yeast Anticancer Drug Screen. Data for the rad50 strain (AID 155).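 Note: 0% = growth of vehicle-only cultures of the same strain.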 Particulars: S. cerevisiae rad50 strain growth inhibition, active compounds read high. The essentials:
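Relative growth inhibition (compound vs vehicle) was measured in yeast with a defined repair-gene alteration.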

A short description of assay [2]: NCI Yeast Anticancer Drug Screen. Data for the mec2-1 strain (AID 157). The conditions noted are these: S. cerevisiae mec2-1 strain, active compounds read high. The method in brief: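 Readout is yeast growth inhibition, normalised to vehicle-treated controls, in the mec2-1 strain exposed to compound.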
Assay [3] can be described thus: NCI Yeast Anticancer Drug Screen. Data for the sgs1 mgt1 strain (AID 161).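 Note: 0% = growth of cultures given vehicle only.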 Particulars: S. cerevisiae sgs1 mgt1 strain, active compounds read high. The method in brief:
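Compounds are added to genetically altered yeast, and growth is compared with cultures given vehicle alone to give percent inhibition.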

Assay [4] is described as follows: NCI Yeast Anticancer Drug Screen. Data for the cln2 rad14 strain (AID 165).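 Note: 0% = growth equal to vehicle treated cultures.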 The conditions noted are these: S. cerevisiae cln2 rad14 strain, active compounds read high. The method in brief:
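Relative to vehicle controls, growth inhibition of compound-treated cln2 rad14 yeast was recorded.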

Assay [5] is described as follows: NCI Yeast Anticancer Drug Screen. Data for the bub3 strain (AID 167). Particulars: S. cerevisiae bub3 mutant strain, active compounds read high. The method in brief: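 Screening used yeast with an engineered genetic alteration affecting cell cycle control. Compound-exposed cultures were compared with vehicle cultures, and reduced growth was taken as inhibition.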
Assay [6] is described as follows: NCI Yeast Anticancer Drug Screen. Data for the mlh1 rad18 strain (AID 175). The conditions noted are these: S. cerevisiae mlh1 rad18 strain growth inhibition, active compounds read high. The method in brief: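 Test agents were incubated with a yeast strain of defined genotype (DNA damage repair defect). Inhibition of growth was derived by comparison with vehicle-exposed cultures.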

Where [7] appears, read: at 5.0 µM (retest, dose inferred, filed as 0.5).
Where [8] appears, read: at 50.0 µM (retest, dose inferred, filed as 5.0).

“And” between values parts separate entries of the source, which are not always exact repeats. Identical values can stand only once. About 79,000 compounds went through this panel and 15% of them were active in at least one assay; those are over-represented in the sample as a whole. Values without a mark were called inactive. The source made the active and inactive calls. Cut-off read from the data, not from the text of the source: active = growth inhibition above about 70%; inactive = the rest.

Regarding `CC(=O)Nc1cccc([As+](C)(c2cccc(NC(C)=O)c2)c2cccc(NC(C)=O)c2)c1`, the growth inhibition is -1% in assay [1] (setting [7]); 11% in assay [1] (setting [8]); 4.35% in assay [1] (at 50.0 µM); 13% in assay [2] (setting [7]); 14% in assay [2] (setting [8]); -2% in assay [2] (at 50.0 µM). Besides, the growth inhibition was -14% in assay [3] (setting [7]); 13% in assay [3] (setting [8]); -5.65% in assay [3] (at 50.0 µM); 18% in assay [4] (setting [7]); 15% in assay [4] (setting [8]); -26% in assay [4] (at 50.0 µM). Moreover, the growth inhibition in assay [5] (setting [7]) is 5%; in assay [5] (setting [8]), 3%; in assay [5] (at 50.0 µM), 6.05%; in assay [6] (setting [7]) it was 7%; in assay [6] (setting [8]) it was 11%; in assay [6] (at 50.0 µM) it was 8.65%.
As for `O=C(O)CP(=O)(c1ccccc1)c1ccccc1.O=C(O)CP(=O)(c1ccccc1)c1ccccc1.[Cd]`, the growth inhibition is 33% in assay [1] (setting [7]); 88% (active) in assay [1] (setting [8]); 83.4% (active) in assay [1] (at 50.0 µM); 40% in assay [2] (setting [7]); 51% in assay [2] (setting [8]); 42.6% in assay [2] (at 50.0 µM). In addition, the growth inhibition in assay [3] (setting [7]) is 11%; in assay [3] (setting [8]), 47%; in assay [3] (at 50.0 µM), 56%; in assay [4] (setting [7]), -3%; in assay [4] (setting [8]) it was 48%; in assay [4] (at 50.0 µM) it was 58.9%. Besides, the growth inhibition in assay [5] (setting [7]) was 4%; in assay [5] (setting [8]), 43%; in assay [5] (at 50.0 µM), 26.9%; in assay [6] (setting [7]), 17%; in assay [6] (setting [8]), 57%; in assay [6] (at 50.0 µM), 57.8%.
In the case of `CC(Cc1ccccc1)N(C)Cc1ccc(-c2ccc(Cl)cc2)o1` (configuration not stated), the growth inhibition in assay [1] (setting [7]) was 56%; in assay [1] (setting [8]), 100% (active); in assay [1] (at 50.0 µM), 99% (active); in assay [2] (setting [7]) it was 11%; in assay [2] (setting [8]), 100% (active); in assay [2] (at 50.0 µM) it was 99.7% (active). Also, the growth inhibition in assay [3] (setting [7]) is 49%; in assay [3] (setting [8]) it was 100% (active); in assay [3] (at 50.0 µM), 33.9%; in assay [4] (setting [7]), 38%; in assay [4] (setting [8]), 100% (active); in assay [4] (at 50.0 µM) it was 99.3% (active). Besides, the growth inhibition is 42% in assay [5] (setting [7]); 100% (active) in assay [5] (setting [8]); 99.2% (active) in assay [5] (at 50.0 µM); 41% in assay [6] (setting [7]); 100% (active) in assay [6] (setting [8]); 99.5% (active) in assay [6] (at 50.0 µM).
Turning to `CCOC(=O)N(C(=O)c1ccc([As]=O)cc1)C(=O)c1ccc([As]=O)cc1` (configuration not stated), the growth inhibition in assay [1] (setting [7]) is 8%; in assay [1] (setting [8]), 98% (active); in assay [1] (at 50.0 µM) it was 99.2% (active); in assay [2] (setting [7]) it was 5%; in assay [2] (setting [8]), 99% (active); in assay [2] (at 50.0 µM) it was 99.3% (active). Moreover, the growth inhibition in assay [3] (setting [7]) was 10%; in assay [3] (setting [8]), 100% (active); in assay [3] (at 50.0 µM), 99.5% (active); in assay [4] (setting [7]), -4%; in assay [4] (setting [8]), 99% (active); in assay [4] (at 50.0 µM), 99% (active). The growth inhibition was 11% in assay [5] (setting [7]); 99% (active) in assay [5] (setting [8]); 89.3% (active) in assay [5] (at 50.0 µM); 6% in assay [6] (setting [7]); 99% (active) in assay [6] (setting [8]); 98.7% (active) in assay [6] (at 50.0 µM).
With `CCCCCCCCCCCCCCCC[N+](C)(C)CCBr`, the growth inhibition is 99% (active) in assay [1] (setting [7]); 98% (active) in assay [1] (setting [8]); 89.2% (active) and 98.8% (active) in assay [1] (at 50.0 µM); 99% (active) in assay [2] (setting [7]); 99% (active) in assay [2] (setting [8]); 92.5% (active) and 99.2% (active) in assay [2] (at 50.0 µM). For the same molecule, the growth inhibition is 99% (active) in assay [3] (setting [7]); 99% (active) in assay [3] (setting [8]); 87.2% (active) and 99.3% (active) in assay [3] (at 50.0 µM); 99% (active) in assay [4] (setting [7]); 99% (active) in assay [4] (setting [8]); 89.2% (active) and 99.2% (active) in assay [4] (at 50.0 µM). The growth inhibition in assay [5] (setting [7]) is 99% (active); in assay [5] (setting [8]) it was 99% (active); in assay [5] (at 50.0 µM), 82.3% (active) and 99.1% (active); in assay [6] (setting [7]), 98% (active); in assay [6] (setting [8]), 98% (active); in assay [6] (at 50.0 µM), 92.3% (active) and 99.2% (active).
Regarding `CCC[CH2][Sn]1([CH2]CCC)[O]N=Cc2ccccc2[O]1`, the growth inhibition in assay [1] (setting [7]) is 46%; in assay [1] (setting [8]) it was 94% (active); in assay [1] (at 50.0 µM), 86.8% (active); in assay [2] (setting [7]), 50%; in assay [2] (setting [8]) it was 97% (active); in assay [2] (at 50.0 µM), 90.5% (active). For the same molecule, the growth inhibition in assay [3] (setting [7]) was 79% (active); in assay [3] (setting [8]), 98% (active); in assay [3] (at 50.0 µM) it was 88.2% (active); in assay [4] (setting [7]), 62%; in assay [4] (setting [8]), 97% (active); in assay [4] (at 50.0 µM), 87.1% (active). The growth inhibition in assay [5] (setting [7]) is 85% (active); in assay [5] (setting [8]) it was 98% (active); in assay [5] (at 50.0 µM), 90.1% (active); in assay [6] (setting [7]), 73% (active); in assay [6] (setting [8]) it was 97% (active); in assay [6] (at 50.0 µM), 88.3% (active).
Consider `CC[N-]c1nnnn1CC.[Au+].c1ccc([PH+](c2ccccc2)c2ccccc2)cc1`, for which the growth inhibition in assay [1] (setting [7]) is 99% (active); in assay [1] (setting [8]), 98% (active); in assay [1] (at 50.0 µM) it was 97.8% (active); in assay [2] (setting [7]), 99% (active); in assay [2] (setting [8]), 98% (active); in assay [2] (at 50.0 µM), 98.4% (active). The growth inhibition in assay [3] (setting [7]) was 99% (active); in assay [3] (setting [8]), 98% (active); in assay [3] (at 50.0 µM) it was 97.7% (active); in assay [4] (setting [7]), 97% (active); in assay [4] (setting [8]), 96% (active); in assay [4] (at 50.0 µM), 97.2% (active). The growth inhibition in assay [5] (setting [7]) is 99% (active); in assay [5] (setting [8]) it was 98% (active); in assay [5] (at 50.0 µM) it was 97.8% (active); in assay [6] (setting [7]), 99% (active); in assay [6] (setting [8]) it was 97% (active); in assay [6] (at 50.0 µM), 97.2% (active).
For the molecule `CCCCCC(Cn1ccnc1)c1ccc(Cl)cc1Cl` (configuration not stated), the growth inhibition in assay [1] (setting [7]) is 72% (active); in assay [1] (setting [8]) it was 95% (active); in assay [1] (at 50.0 µM), 99.5% (active); in assay [2] (setting [7]), 50%; in assay [2] (setting [8]) it was 94% (active); in assay [2] (at 50.0 µM), 99% (active). The growth inhibition in assay [3] (setting [7]) is 69%; in assay [3] (setting [8]), 97% (active); in assay [3] (at 50.0 µM) it was 99.4% (active); in assay [4] (setting [7]) it was 72% (active); in assay [4] (setting [8]), 98% (active); in assay [4] (at 50.0 µM) it was 99.7% (active). Besides, the growth inhibition in assay [5] (setting [7]) was 72% (active); in assay [5] (setting [8]) it was 99% (active); in assay [5] (at 50.0 µM), 99.8% (active); in assay [6] (setting [7]) it was 72% (active); in assay [6] (setting [8]), 100% (active); in assay [6] (at 50.0 µM) it was 99.6% (active).
For the molecule `CC[CH2][Sn]([CH2]CC)([CH2]CC)[CH2]CCBr`, the growth inhibition in assay [1] (setting [7]) is 98% (active); in assay [1] (setting [8]), 99% (active); in assay [1] (at 50.0 µM), 99.5% (active); in assay [2] (setting [7]), 99% (active); in assay [2] (setting [8]) it was 100% (active); in assay [2] (at 50.0 µM) it was 99.7% (active). Moreover, the growth inhibition was 99% (active) in assay [3] (setting [7]); 100% (active) in assay [3] (setting [8]); 99.6% (active) in assay [3] (at 50.0 µM); 99% (active) in assay [4] (setting [7]); 98% (active) in assay [4] (setting [8]); 99.3% (active) in assay [4] (at 50.0 µM). Also, the growth inhibition is 99% (active) in assay [5] (setting [7]); 99% (active) in assay [5] (setting [8]); 99.7% (active) in assay [5] (at 50.0 µM); 99% (active) in assay [6] (setting [7]); 99% (active) in assay [6] (setting [8]); 99.5% (active) in assay [6] (at 50.0 µM).
